# From PubChem BioAssay (EPA / NIEHS)
# “And” between values parts separate entries of the source, which are not always exact repeats. Equal entries are not always repeated. Some compounds were tested as several samples or in several runs, with calls that do not always agree. The source made the active and inactive calls. The calls were made as follows: active = hit-call score of the fitted dose curve at least 0.9, where 1 is the maximum; inactive = score below 0.9.
# Read-out: Interferon-inducible T-cell alpha chemoattractant (ITAC), CXCL11 (gene 6373)
# Assay: BSK_BE3C_ITAC: BioMAP Diversity Plus: BE3C Assay for Interferon-inducible T-cell alpha chemoattractant (ITAC) Biomarker Activity (AID 2284279)
# Details: primary human bronchial epithelial cells
# Protocol: BSK_BE3C is a cell-based, multiplexed-readout assay that uses bronchial epithelial cell, a human lung primary cell, with measurements taken at 24 hours after chemical dosing in a 96-well plate.BSK_BE3C_ITAC is an assay component measured in the BSK_BE3C assay. It measures I-TAC antibody related to regulation of gene expression using ELISA technology.Data from the assay component BSK_BE3C_ITAC was analyzed at the endpoint, BSK_BE3C_ITAC, in the positive analysis fitting direction relative to DMSO as the negative control and baseline of activity. Using a type of binding reporter, gain or loss-of-signal activity can be used to understand protein changes. To generalize the intended target to other relatable targets, this assay endpoint is annotated to the 'cytokine' intended target family, where the subfamily is 'chemotactic factor'.
# The levels of cell surface (or secreted, indicated by the prefix "s") biomarker endpoints were measured by ELISA. Overt cytotoxicity to cells in confluent adherent cultures (all systems other than the BT system) was assessed by measuring total protein levels using sulforhodamine B (SRB) staining in parallel cultures at the time of biomarker measurements, indicated as SRB endpoints. For proliferation assays for adherent cell types, individual cell types are cultured at sub-confluence and relative cell numbers quantified by SRB staining at time points optimized for each system (48 h: 3C and CASM3C systems; 72 h: BT and HDF3CGF systems; 96 h: SAg system). SRB was performed by staining cells with 0.1% SRB after fixation with 10% TCA and reading wells at 560 nm.Viability and proliferation of PBMC (T cells) was quantified by Alamar Blue reduction for the SAg and BT systems. For PBMC viability (referred to as PBMC Cytotoxicity within the assay endpoint names), cells were plated (75,000/well in a 96-well plate) and then chemical samples added for 1 h before addition of activators, SEB and TSST-1 (20 ng/mL final concentration each). Cells were incubated for 90 h. Then, Alamar Blue (20 uL/well) (Invitrogen, Cat DAL1100) was added for 6 h, and the plates were read with a fluorescence microplate reader at 546/580 nm (excitation/emission). For PBMC proliferation, cells were plated and activated as above but incubated for only 16 h prior to addition of Alamar Blue. Plates were read after 6 h.
Compound,outcome,AC50
C=CC(=O)OCCC(F)(F)C(F)(F)C(F)(F)C(F)(F)C(F)(F)C(F)(F)C(F)(F)C(F)(F)F,inactive,–
CCCCCCCCCCCC,–,8.03 µM (active) and 6.71 µM (active)
O=P(O)(O)CCC(F)(F)C(F)(F)C(F)(F)C(F)(F)C(F)(F)C(F)(F)F,inactive,–
O=P(O)(O)CCC(F)(F)C(F)(F)C(F)(F)C(F)(F)C(F)(F)C(F)(F)C(F)(F)C(F)(F)F,inactive,–
O=C(CC(=O)C(F)(F)C(F)(F)C(F)(F)F)c1cccs1,–,24.7 µM (active) and 24.1 µM (active)
O=S(=O)(O)C(F)(F)C(F)(F)C(F)(F)C(F)(F)C(F)(F)C(F)(F)C(F)(F)C(F)(F)C(F)(F)C(F)(F)F,inactive,21.8 µM (active)
OCC(F)(F)C(F)(F)C(F)(F)C(F)(F)C(F)(F)C(F)(F)C(F)(F)C(F)(F)C(F)(F)C(F)(F)C(F)(F)F,inactive,–
CN(Cc1cnc2nc(N)nc(N)c2n1)c1ccc(C(=O)N[C@@H](CCC(=O)O)C(=O)O)cc1,inactive,–
O=C1NS(=O)(=O)c2ccccc21,inactive,–
Oc1c(Cl)cc(Cl)cc1Sc1cc(Cl)cc(Cl)c1O,–,3.3 µM (active) and 3.57 µM (active)
O=C(O)CCC(F)(F)C(F)(F)C(F)(F)C(F)(F)C(F)(F)F,inactive,–
Oc1ccc(Cc2ccccc2O)cc1,inactive,–
O=C(O)C(F)(F)OC(F)(F)C(F)(F)OC(F)(F)C(F)(F)OC(F)(F)C(F)(F)C(F)(F)C(F)(F)F,–,5.77 µM (active) and 5.71 µM (active)
O=C(O)CCC(F)(F)C(F)(F)C(F)(F)C(F)(F)C(F)(F)C(F)(F)F,inactive,–
CN(CCO)S(=O)(=O)C(F)(F)C(F)(F)C(F)(F)C(F)(F)C(F)(F)C(F)(F)C(F)(F)C(F)(F)F,inactive,–
